This note sets out measurements from PubChem BioAssay AID1212 (NMMLSC, 2008).

A number with no mark means an inactive call. Activity calls are given as the source filed them.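 How the source made its calls: active means blocks over 60% of fluorescent estradiol binding at 10 µM; inactive means the rest.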

The target in this test is G-protein coupled estrogen receptor 1 (Homo sapiens) (UniProt Q99527). The experiment in a line: displacement of E2-Alexa633 from GPER – cell-based, Cos7 GPR30-GFP, flow cytometry, 10 µM, primary screen (AID 1212). The settings on record: fluorescent estrogen competition, at 10 µM; active compounds read high.
As to `COc1ccc2[nH]cc(CCN=C(N)N)c2c1`, the call was inactive.
With `N=c1c[n+](CCc2ccc(O)cc2)[n-]o1`, the result was inactive.
Consider `COc1ccc(C2(CN)CCCC2)cc1`, for which the inhibition was 10%.
The same measure, in the same setting: as for `CCNCC1(c2ccc(OC)c(OC)c2)CCCC1`, the figure is 7%; as for `COc1cc2c(cc1OC)CC(C)(C)NC2`, 3%.
Regarding `CC1(C)CC(CCNCc2ccc3c(c2)OCO3)(Cc2ccccc2)CCO1` (stereo not drawn), the call was inactive.
Still for that read-out and setting: to `COc1ccc(C2(CN)CCCC2)cc1OC` belongs “inactive”; to `O=C1C2CCN(CC2)C1Cc1ccc(O)cc1` (stereo not drawn), “inactive”.

As a reminder, the inhibition is the relative decrease from the control value, in per cent.
